We go through one sequence from article PMC7862700, “An all-to-all approach to the identification of sequence-specific readers for epigenetic DNA modifications on cytosine”.

Holding throughout (test): DAPPL (digital affinity profiling via proximity ligation, sequencing); 10 mM Tris-HCl pH 7.5, 50 mM NaCl, 1 mM DTT, 4% glycerol, room temperature, 30 min; GST-TFs on glutathione beads, 16-mer random dsDNA library, 0.1% formaldehyde crosslink after washing; high values mean tight binding
One test deals with T1, FEV (Homo sapiens, UniProt Q99581 1-238).
T1 sequence: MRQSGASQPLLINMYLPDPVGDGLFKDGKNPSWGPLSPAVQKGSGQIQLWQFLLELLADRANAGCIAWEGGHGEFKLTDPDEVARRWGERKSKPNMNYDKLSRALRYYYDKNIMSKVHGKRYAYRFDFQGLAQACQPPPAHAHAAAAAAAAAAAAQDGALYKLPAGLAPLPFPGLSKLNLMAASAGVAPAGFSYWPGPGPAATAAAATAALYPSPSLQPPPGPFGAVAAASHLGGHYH
The conditions noted are these: protein: recombinant; tags: N-terminal GST; dsDNA, one strand shown. The gist of the method:
(§1)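 Human transcription factors were made in yeast as GST fusions, captured on glutathione beads and barcoded with DNA. With a tag-only sample included, the pool was incubated with 200 nmole of a random double-stranded 16-mer DNA library in Tris/NaCl/DTT/glycerol buffer at room temperature for 30 min, then crosslinked with 0.1% formaldehyde after washing, ligated by proximity, amplified and sequenced. For binding signal, each hexamer's read frequency for a factor is divided by its frequency for the tag-only sample.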

The target in the next test is ETV5 (Homo sapiens, UniProt P41161 1-510). The conditions noted are these: protein: recombinant; tags: N-terminal GST; dsDNA, one strand shown. In short, it runs like this:
as §1

In a further test the target is HSF1 (Homo sapiens, UniProt Q00613 1-529). The following applies: protein: recombinant; tags: N-terminal GST; chain copies: 3; dsDNA, one strand shown. In short, it runs like this: as §1
Sequence of HSF1 (Q00613 whole entry): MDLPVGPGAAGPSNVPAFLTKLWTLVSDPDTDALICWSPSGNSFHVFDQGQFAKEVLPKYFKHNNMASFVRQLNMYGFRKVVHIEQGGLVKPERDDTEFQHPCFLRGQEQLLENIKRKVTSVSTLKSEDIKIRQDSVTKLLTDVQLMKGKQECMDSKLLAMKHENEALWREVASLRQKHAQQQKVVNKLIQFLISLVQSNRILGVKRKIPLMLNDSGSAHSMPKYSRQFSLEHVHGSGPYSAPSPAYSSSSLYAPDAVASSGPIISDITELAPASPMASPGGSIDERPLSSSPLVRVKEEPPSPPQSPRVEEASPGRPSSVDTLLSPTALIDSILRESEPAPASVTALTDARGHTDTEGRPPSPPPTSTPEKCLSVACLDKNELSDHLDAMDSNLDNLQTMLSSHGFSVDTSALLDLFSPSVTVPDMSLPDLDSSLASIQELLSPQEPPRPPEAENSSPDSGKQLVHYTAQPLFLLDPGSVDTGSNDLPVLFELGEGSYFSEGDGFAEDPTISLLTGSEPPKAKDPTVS
The target of a further test is T2, SPIC (Homo sapiens, UniProt Q8N5J4 1-248).
T2 sequence: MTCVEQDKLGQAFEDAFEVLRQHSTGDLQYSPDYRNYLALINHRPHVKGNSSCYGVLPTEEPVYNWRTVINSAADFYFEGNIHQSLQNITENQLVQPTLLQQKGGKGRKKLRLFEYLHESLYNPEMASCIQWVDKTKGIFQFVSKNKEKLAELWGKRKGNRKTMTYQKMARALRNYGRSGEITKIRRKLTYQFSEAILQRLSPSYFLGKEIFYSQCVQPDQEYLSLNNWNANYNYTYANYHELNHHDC
The following applies: protein: recombinant; tags: N-terminal GST; dsDNA, one strand shown. In short, it runs like this:
as §1

The next test deals with ELF4 (Homo sapiens, UniProt Q99607 1-663). The following applies: protein: recombinant; tags: N-terminal GST; dsDNA, one strand shown. In short, it runs like this: as §1
Sequence of ELF4 (Q99607 whole entry): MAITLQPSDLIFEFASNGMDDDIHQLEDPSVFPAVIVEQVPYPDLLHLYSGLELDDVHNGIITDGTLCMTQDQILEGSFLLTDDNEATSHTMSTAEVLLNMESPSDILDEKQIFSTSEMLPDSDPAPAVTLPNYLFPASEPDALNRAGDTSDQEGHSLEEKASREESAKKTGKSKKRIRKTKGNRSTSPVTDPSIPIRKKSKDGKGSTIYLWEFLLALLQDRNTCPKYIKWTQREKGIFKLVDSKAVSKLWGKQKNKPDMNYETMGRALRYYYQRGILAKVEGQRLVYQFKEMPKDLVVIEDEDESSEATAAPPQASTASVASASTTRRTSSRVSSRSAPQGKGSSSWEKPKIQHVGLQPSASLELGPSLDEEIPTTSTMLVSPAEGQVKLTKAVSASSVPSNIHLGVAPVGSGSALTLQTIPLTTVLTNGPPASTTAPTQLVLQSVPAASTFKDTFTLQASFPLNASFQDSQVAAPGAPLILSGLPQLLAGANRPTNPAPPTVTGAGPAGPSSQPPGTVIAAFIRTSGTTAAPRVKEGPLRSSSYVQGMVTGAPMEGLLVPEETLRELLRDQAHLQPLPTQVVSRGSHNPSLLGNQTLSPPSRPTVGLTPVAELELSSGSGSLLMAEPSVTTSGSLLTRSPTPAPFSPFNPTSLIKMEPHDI
In another test the target is T3, ELK4 (Homo sapiens, UniProt P28324-2 1-405).
T3 sequence: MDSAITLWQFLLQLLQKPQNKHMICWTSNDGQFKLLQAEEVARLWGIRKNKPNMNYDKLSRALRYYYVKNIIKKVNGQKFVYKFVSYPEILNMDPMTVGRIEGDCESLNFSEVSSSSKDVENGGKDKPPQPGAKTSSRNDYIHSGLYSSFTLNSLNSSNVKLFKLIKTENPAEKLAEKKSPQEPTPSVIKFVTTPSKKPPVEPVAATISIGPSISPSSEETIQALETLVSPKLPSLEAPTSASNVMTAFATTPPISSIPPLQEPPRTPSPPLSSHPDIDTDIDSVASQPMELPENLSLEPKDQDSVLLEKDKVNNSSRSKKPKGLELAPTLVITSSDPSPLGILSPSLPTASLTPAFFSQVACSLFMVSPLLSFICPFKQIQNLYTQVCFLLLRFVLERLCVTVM
The conditions noted are these: protein: recombinant; tags: N-terminal GST; dsDNA, one strand shown. In short, it runs like this: as §1

A further test concerns the target T4, ETV2 (Homo sapiens, UniProt O00321 1-342).
T4 sequence: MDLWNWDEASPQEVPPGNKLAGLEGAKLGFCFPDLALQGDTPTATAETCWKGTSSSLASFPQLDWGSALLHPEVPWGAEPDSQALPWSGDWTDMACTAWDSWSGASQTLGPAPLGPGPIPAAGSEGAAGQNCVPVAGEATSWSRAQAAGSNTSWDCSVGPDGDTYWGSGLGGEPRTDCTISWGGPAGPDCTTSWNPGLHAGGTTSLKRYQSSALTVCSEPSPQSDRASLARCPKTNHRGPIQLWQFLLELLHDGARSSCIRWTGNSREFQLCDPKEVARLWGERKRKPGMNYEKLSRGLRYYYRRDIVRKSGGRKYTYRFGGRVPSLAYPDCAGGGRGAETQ
The following applies: protein: recombinant; tags: N-terminal GST; dsDNA, one strand shown. The gist of the method:
as §1

Another test deals with T5, ELF3 (Homo sapiens, UniProt P78545 1-371).
T5 sequence: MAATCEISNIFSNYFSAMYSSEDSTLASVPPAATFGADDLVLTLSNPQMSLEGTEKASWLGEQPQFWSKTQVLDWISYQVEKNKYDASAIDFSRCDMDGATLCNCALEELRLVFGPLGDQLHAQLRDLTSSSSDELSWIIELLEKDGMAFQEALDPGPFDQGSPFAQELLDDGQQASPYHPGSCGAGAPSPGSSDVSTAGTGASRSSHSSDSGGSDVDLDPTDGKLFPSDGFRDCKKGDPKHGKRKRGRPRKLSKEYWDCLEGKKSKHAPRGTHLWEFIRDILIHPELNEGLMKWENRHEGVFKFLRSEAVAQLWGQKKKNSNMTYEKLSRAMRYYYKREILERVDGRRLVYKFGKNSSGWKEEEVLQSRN
The following applies: protein: recombinant; tags: N-terminal GST; dsDNA, one strand shown. In short, it runs like this: as §1

A further test has as its target CRX (Homo sapiens, UniProt O43186 1-299). The conditions noted are these: protein: recombinant; tags: N-terminal GST; dsDNA, one strand shown. In short, it runs like this: as §1
Another test deals with ETV1 (Homo sapiens, UniProt P50549 1-477). The following applies: protein: recombinant; tags: N-terminal GST; dsDNA, one strand shown. In short, it runs like this:
as §1

Another test deals with T6, ERF (Homo sapiens, UniProt P50548 1-548).
T6 sequence: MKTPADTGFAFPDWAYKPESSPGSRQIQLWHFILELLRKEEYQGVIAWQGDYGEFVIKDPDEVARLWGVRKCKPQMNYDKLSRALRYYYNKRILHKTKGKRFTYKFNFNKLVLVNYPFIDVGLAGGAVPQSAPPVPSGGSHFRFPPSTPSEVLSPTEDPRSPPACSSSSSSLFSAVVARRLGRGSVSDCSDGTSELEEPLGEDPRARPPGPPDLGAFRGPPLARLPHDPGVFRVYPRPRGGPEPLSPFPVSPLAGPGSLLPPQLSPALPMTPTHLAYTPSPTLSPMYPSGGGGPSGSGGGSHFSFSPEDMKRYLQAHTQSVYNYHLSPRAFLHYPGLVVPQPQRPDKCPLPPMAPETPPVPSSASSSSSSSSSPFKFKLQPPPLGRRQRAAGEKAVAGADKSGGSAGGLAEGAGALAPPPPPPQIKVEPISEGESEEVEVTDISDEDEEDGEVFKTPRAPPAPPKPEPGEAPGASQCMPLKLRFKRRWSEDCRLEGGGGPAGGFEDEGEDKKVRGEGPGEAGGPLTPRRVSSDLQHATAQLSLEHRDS
The conditions noted are these: protein: recombinant; tags: N-terminal GST; dsDNA, one strand shown. The gist of the method: as §1

In the next test the target is T7, ETV3L (Homo sapiens, UniProt Q6ZN32 1-361).
T7 sequence: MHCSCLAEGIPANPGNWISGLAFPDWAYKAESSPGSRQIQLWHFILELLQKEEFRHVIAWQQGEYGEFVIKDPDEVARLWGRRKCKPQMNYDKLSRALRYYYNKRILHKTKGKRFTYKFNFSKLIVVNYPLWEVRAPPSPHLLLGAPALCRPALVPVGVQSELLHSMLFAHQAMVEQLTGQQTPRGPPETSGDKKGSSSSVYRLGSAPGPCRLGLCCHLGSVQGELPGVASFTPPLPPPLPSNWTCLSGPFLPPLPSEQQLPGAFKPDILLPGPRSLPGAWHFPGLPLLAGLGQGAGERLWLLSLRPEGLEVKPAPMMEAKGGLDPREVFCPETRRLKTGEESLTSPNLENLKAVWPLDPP
The following applies: protein: recombinant; tags: N-terminal GST; dsDNA, one strand shown. In short, it runs like this: as §1

A further test concerns the target T8, ETS2 (Homo sapiens, UniProt P15036 1-469).
T8 sequence: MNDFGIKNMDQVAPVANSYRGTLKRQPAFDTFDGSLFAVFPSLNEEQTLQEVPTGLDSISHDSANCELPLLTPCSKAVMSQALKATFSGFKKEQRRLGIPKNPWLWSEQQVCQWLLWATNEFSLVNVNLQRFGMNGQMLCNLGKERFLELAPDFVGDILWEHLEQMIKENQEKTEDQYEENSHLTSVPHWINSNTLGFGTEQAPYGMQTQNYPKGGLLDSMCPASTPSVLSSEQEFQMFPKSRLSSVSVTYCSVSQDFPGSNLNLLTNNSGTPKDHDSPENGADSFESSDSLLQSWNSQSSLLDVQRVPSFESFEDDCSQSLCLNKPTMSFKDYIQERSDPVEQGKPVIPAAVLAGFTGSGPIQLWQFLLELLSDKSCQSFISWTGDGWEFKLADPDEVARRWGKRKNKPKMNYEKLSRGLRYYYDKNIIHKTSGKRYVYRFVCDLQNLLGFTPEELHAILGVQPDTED
The following applies: protein: recombinant; tags: N-terminal GST; dsDNA, one strand shown. In short, it runs like this:
as §1

For the next test, the target named is T9, SPDEF (Homo sapiens, UniProt O95238 1-335).
T9 sequence: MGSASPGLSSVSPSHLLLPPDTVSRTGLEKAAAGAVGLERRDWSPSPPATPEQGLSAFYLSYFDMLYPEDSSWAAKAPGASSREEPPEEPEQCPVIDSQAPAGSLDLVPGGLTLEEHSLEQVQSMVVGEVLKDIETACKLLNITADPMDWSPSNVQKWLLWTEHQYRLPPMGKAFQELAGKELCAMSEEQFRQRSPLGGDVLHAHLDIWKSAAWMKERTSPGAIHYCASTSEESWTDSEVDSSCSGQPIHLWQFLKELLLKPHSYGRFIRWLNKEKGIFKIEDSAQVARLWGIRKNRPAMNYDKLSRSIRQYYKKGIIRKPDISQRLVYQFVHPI
The conditions noted are these: protein: recombinant; tags: N-terminal GST; dsDNA, one strand shown. The gist of the method: as §1

The target in the next test is T10, ETV7 (Homo sapiens, UniProt Q9Y603 1-341).
T10 sequence: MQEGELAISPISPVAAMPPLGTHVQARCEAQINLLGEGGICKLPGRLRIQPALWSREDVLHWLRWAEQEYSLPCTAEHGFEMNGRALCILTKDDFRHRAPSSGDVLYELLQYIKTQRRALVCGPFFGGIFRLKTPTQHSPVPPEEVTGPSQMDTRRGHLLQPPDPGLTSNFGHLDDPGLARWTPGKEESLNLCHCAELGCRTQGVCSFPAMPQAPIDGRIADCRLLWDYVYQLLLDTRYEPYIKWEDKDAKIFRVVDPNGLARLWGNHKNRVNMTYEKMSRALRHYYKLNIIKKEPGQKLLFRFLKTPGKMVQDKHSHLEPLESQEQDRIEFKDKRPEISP
The conditions noted are these: protein: recombinant; tags: N-terminal GST; dsDNA, one strand shown. The gist of the method: as §1

Another test has as its target T11, ELF5 (Homo sapiens, UniProt Q9UKW6-2 1-255).
T11 sequence: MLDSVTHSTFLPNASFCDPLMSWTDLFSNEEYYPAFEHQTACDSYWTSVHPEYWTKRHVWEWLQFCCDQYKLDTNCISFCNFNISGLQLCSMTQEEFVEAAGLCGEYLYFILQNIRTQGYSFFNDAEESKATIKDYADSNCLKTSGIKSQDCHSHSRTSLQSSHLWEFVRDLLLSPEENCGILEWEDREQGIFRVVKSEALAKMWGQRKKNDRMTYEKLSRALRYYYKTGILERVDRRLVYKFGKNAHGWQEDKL
The following applies: protein: recombinant; tags: N-terminal GST; dsDNA, one strand shown. The gist of the method:
as §1

A further test addresses T12, ETV3 (Homo sapiens, UniProt P41162-2 1-143).
T12 sequence: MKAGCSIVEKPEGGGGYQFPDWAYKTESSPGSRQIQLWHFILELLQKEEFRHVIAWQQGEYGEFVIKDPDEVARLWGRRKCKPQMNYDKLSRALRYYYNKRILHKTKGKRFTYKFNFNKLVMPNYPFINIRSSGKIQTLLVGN
The following applies: protein: recombinant; tags: N-terminal GST; dsDNA, one strand shown. In short, it runs like this:
as §1

The next test concerns the target ETV6 (Homo sapiens, UniProt P41212 1-452). The following applies: protein: recombinant; tags: N-terminal GST; dsDNA, one strand shown. The gist of the method: as §1

Sequence of ETV6 (P41212 whole entry): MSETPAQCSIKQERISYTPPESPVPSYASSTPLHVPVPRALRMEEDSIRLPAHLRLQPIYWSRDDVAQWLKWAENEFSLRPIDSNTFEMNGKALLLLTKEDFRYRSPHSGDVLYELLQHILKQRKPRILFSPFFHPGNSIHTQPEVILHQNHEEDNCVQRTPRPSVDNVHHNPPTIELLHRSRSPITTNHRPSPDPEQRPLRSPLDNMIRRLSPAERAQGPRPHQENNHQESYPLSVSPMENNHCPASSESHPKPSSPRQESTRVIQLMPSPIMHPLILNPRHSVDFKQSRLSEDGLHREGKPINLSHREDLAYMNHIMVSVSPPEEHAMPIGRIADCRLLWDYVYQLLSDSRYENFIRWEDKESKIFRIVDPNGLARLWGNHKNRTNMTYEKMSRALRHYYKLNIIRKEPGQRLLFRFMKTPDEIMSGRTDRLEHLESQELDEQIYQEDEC
Sequence of ETV1 (P50549 whole entry): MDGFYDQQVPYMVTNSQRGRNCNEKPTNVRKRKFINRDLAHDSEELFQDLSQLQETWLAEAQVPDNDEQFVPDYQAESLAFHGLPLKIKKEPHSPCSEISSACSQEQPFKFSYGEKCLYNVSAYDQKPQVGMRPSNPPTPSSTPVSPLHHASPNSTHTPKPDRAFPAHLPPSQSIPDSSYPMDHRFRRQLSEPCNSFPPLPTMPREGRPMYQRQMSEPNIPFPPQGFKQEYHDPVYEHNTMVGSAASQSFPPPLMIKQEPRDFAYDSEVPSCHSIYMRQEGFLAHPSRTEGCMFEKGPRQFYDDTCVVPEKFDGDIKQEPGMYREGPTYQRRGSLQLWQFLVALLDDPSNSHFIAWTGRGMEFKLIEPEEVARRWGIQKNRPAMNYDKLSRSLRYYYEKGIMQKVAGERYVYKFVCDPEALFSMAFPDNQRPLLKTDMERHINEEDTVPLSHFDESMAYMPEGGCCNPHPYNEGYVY
Sequence of CRX (O43186 whole entry): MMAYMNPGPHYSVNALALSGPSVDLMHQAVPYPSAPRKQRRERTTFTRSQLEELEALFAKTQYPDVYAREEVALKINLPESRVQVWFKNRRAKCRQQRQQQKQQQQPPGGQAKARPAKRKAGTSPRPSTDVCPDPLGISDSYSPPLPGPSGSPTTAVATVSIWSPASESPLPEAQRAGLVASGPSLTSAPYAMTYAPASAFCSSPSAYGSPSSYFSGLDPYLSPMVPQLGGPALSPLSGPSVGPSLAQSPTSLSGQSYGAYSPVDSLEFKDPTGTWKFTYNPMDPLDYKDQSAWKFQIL
Sequence of ETV5 (P41161 whole entry): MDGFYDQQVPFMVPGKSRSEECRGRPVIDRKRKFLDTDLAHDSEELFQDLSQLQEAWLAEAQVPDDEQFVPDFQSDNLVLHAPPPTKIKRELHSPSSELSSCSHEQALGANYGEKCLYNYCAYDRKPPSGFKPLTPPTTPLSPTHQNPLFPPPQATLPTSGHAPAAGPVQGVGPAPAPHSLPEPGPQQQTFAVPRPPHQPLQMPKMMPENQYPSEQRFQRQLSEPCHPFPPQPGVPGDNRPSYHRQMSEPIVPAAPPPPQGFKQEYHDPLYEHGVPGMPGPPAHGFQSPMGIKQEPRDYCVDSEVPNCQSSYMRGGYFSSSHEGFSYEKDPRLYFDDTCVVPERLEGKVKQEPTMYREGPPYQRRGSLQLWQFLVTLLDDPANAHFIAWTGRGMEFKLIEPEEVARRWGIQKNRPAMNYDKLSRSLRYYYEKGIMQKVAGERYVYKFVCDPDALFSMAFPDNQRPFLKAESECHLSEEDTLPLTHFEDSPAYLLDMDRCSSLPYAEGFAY

As for GACTTC, the binding signal was 3.36 fold enrichment (6-mer frequency, TF over GST control) with FEV; 2.51 fold enrichment (6-mer frequency, TF over GST control) in the test with ETV5; 1.23 fold enrichment (6-mer frequency, TF over GST control) with HSF1; 2.23 fold enrichment (6-mer frequency, TF over GST control) with SPIC; 2.28 fold enrichment (6-mer frequency, TF over GST control) with ELF4; 2.22 fold enrichment (6-mer frequency, TF over GST control) in the test with ELK4. The binding signal with ETV2 was 2.35 fold enrichment (6-mer frequency, TF over GST control); with ELF3, 2.29 fold enrichment (6-mer frequency, TF over GST control); with CRX, 1.12 fold enrichment (6-mer frequency, TF over GST control); with ETV1, 2.56 fold enrichment (6-mer frequency, TF over GST control); with ERF, 2.25 fold enrichment (6-mer frequency, TF over GST control); with ETV3L, 2.41 fold enrichment (6-mer frequency, TF over GST control). The binding signal is 2.58 fold enrichment (6-mer frequency, TF over GST control) in the test with ETS2; 2.13 fold enrichment (6-mer frequency, TF over GST control) with SPDEF; 2.2 fold enrichment (6-mer frequency, TF over GST control) with ETV7; 2.99 fold enrichment (6-mer frequency, TF over GST control) with ELF5; 2.6 fold enrichment (6-mer frequency, TF over GST control) with ETV3; 2.64 fold enrichment (6-mer frequency, TF over GST control) with ETV6.
